Experimental data as given in publication PMC5540273 (PLoS ONE, 2017).

What follows are compounds tested on ROCK1. Conditions: concentration: 1 μM, replicates: in singlicate; n = 1.
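Also: KINOMEscan kinase panel screen.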

Compound | %Inh
Cl.c1ccc(-c2ccc3c(Nc4ccc5[nH]ccc5c4)ccnc3c2)nc1 [GW440138] | 23%
Cl.NC(=O)c1cccc(Nc2nccc(Nc3ccc(Oc4c(Cl)cccc4Cl)c(Cl)c3)n2)c1 [GW659009] | 0%
CSc1cccc2c(-c3ccncn3)c(-c3ccc(F)cc3)nn12 [GW514786] | 13%
Cl.Cl.NCC(NCc1ccc(-c2ccnc3[nH]ccc23)s1)c1ccccc1 (stereo not shown) [GSK1321565] | 100%
COC(=O)Nc1nc2ccc(Oc3ccc(NC(=O)Nc4cc(C(F)(F)F)ccc4F)cc3)cc2n1C.Cl [GW692089] | 34%
O=C(Nc1n[nH]c2cc(-c3ccoc3)ccc12)C1CC1 [SB-738481] | 0%
Fc1ccc(-c2ncn(C3CCNCC3)c2-c2ccnc(Oc3ccc(-c4ccccc4)cc3)n2)cc1 [SB-245391] | 0%
Cn1cc(-c2ccc3c(c2)CCN3C(=O)Cc2cccc(Cl)c2)c2c(N)ncnc21 [GSK2606590] | 0%
Cc1ccc(S(=O)(=O)Nc2ccc(Nc3nccc(Nc4cccc5[nH]ncc45)n3)cc2)cc1 [GSK581271] | 0%
O=C(O)C(F)(F)F.O=C(O)C(F)(F)F.O=c1[nH]ccc2nc(N[C@@H]3CCCNC3)nc(Nc3ccc(S(=O)(=O)N4CCOCC4)cc3)c12 [GSK2177277] | 99.6%
C[C@@H](Oc1cc(-n2cnc3cc(-c4ccnc(NCCS(C)(=O)=O)c4)ccc32)sc1C(N)=O)c1ccccc1Cl [GSK907232] | 0%
c1ccc(-c2cnc3nccnn23)cc1 [AH20685] | 0%
CCCCc1nn2ncccc2c1-c1ccnc(Nc2ccc(N3CCN(C)CC3)cc2)n1 [GW684941] | 32%
Cc1occc1-c1ncc(OC[C@@H](N)Cc2c[nH]c3ccccc23)cc1-c1ccc2[nH]nc(C)c2c1.O=C(O)C(F)(F)F [GSK682037] | 74%
Oc1cc(Nc2ccnc3cc(I)ccc23)ccc1F [GW552771] | 30%
Cc1ccc(C(=O)Nc2ccc(Nc3ccnc4cc(-c5nccs5)ccc34)cc2O)cc1.Cl [GW494702] | 18%
c1ccc(-c2n[nH]cc2Nc2ccnc3ccccc23)nc1 [GW694077] | 98.2%
C[C@@H]1CC[C@@H](C(=O)Nc2ccccc2)CN1c1cc(-c2ccc3c(N)n[nH]c3c2)nc(N)n1 [GSK2286062] | 14%
CN(C)S(=O)(=O)c1cc(-c2ccc3nccc(-c4cccc(S(N)(=O)=O)c4)c3c2)cnc1N [GSK1669921] | 0%
CCS(=O)(=O)c1ccc(OC)c(Nc2nccc(-c3c(-c4cccc(NC(=O)c5c(F)cccc5F)c4)nn4ncccc34)n2)c1 [GSK326180] | 2%
COc1cccc(C2=C(Nc3ccc(Cl)c(C(=O)O)c3)C(=O)NC2=O)c1 [SB-390769] | 28%
COc1cccc(NC(=O)NC2CCN(c3ccnc(Nc4cc(OC)c(OC)c(OC)c4)n3)C2)c1 (stereo not shown) [GSK1379763] | 4%
Cn1cc(-c2ccc3c(c2)CCN3C(=O)Cc2cccc(F)c2)c2c(N)ncnc21 [GSK2603358] | 9%
CC(=O)N1CCN(c2ccc(Nc3nccc(-c4sc(C(C)C)nc4-c4cccc(NS(=O)(=O)c5cccc(Cl)c5)c4)n3)cn2)CC1 [GSK1660437] | 0%
CN(C)Cc1ccc(-c2ccc3c(Nc4ccc(Oc5ccccn5)cc4)ccnc3c2)o1 [GW567148] | 6%

These compounds were tested on ROCK2. Conditions: concentration: 1 μM, replicates: in singlicate; n = 1.

Compound | %Inh
COCCOCCOc1cc2ncc3c4ccc(C#N)cc4[nH]c3c2cc1OC | 99.2%
Cn1cc(-c2[nH]c3cc(NC(=O)[C@H](N)C4CCCCC4)cc4c3c2C=NNC4=O)cn1 | 91.8%
COc1cc(Nc2ncc3c(C)nc(-c4cc5ccccc5[nH]4)n3n2)cc(OC)c1OC [GW869516] | 0%
COc1ccc(Nc2nccc(NCCNC(=O)c3cc4ccccc4s3)n2)cc1 [GSK1379896] | 28%
Cl.Cl.NCC(C(=O)Nc1cc(Br)c(-c2ccnc3[nH]ccc23)s1)c1ccccc1 (stereo not shown) [GSK1269851] | 91.8%
Cc1ccc(C)c(NC(=O)NC2CCN(c3ccnc(Nc4ccc(F)cc4)n3)C2)c1 (stereo not shown) [GSK1379720] | 29%
CN1CCN(CCCNc2nccc(-c3c(-c4ccc(F)cc4)nn4cc(C(F)(F)F)ccc34)n2)CC1 [GW621581] | 26%
O=C(Nc1cccc(-c2nn3ccccc3c2-c2ccnc(Nc3cccc(F)c3)n2)c1)c1c(F)ccc(F)c1Cl [GSK357952] | 18%
Nc1ncc(-c2cccnc2)c2scc(-c3ccc4c(c3)CCN4C(=O)Cc3ccccc3)c12 [GSK683281] | 6%
Cc1cccc(Nc2nc(N[C@H]3CCNC3)ncc2C(N)=O)c1.Cl [GSK2197149] | 45%
Cc1ccc(C(=O)N2CC[C@@H](O)C2)cc1-n1c(C)cc(OCc2ccc(F)cc2F)c(Br)c1=O | 0%
Cl.c1ccc(-c2ccc3c(Nc4ccc5[nH]ccc5c4)ccnc3c2)nc1 [GW440138] | 43%
Cl.NC(=O)c1cccc(Nc2nccc(Nc3ccc(Oc4c(Cl)cccc4Cl)c(Cl)c3)n2)c1 [GW659009] | 10%
CSc1cccc2c(-c3ccncn3)c(-c3ccc(F)cc3)nn12 [GW514786] | 19%
Cl.Cl.NCC(NCc1ccc(-c2ccnc3[nH]ccc23)s1)c1ccccc1 (stereo not shown) [GSK1321565] | 99.4%
COC(=O)Nc1nc2ccc(Oc3ccc(NC(=O)Nc4cc(C(F)(F)F)ccc4F)cc3)cc2n1C.Cl [GW692089] | 39%
O=C(Nc1n[nH]c2cc(-c3ccoc3)ccc12)C1CC1 [SB-738481] | 0%
Fc1ccc(-c2ncn(C3CCNCC3)c2-c2ccnc(Oc3ccc(-c4ccccc4)cc3)n2)cc1 [SB-245391] | 7%

Compound | %Inh
Cn1cc(-c2ccc3c(c2)CCN3C(=O)Cc2cccc(Cl)c2)c2c(N)ncnc21 [GSK2606590] | 40%
Cc1ccc(S(=O)(=O)Nc2ccc(Nc3nccc(Nc4cccc5[nH]ncc45)n3)cc2)cc1 [GSK581271] | 8%
O=C(O)C(F)(F)F.O=C(O)C(F)(F)F.O=c1[nH]ccc2nc(N[C@@H]3CCCNC3)nc(Nc3ccc(S(=O)(=O)N4CCOCC4)cc3)c12 [GSK2177277] | 92.8%
C[C@@H](Oc1cc(-n2cnc3cc(-c4ccnc(NCCS(C)(=O)=O)c4)ccc32)sc1C(N)=O)c1ccccc1Cl [GSK907232] | 0%
c1ccc(-c2cnc3nccnn23)cc1 [AH20685] | 0%
CCCCc1nn2ncccc2c1-c1ccnc(Nc2ccc(N3CCN(C)CC3)cc2)n1 [GW684941] | 30%
Cc1occc1-c1ncc(OC[C@@H](N)Cc2c[nH]c3ccccc23)cc1-c1ccc2[nH]nc(C)c2c1.O=C(O)C(F)(F)F [GSK682037] | 79%
Oc1cc(Nc2ccnc3cc(I)ccc23)ccc1F [GW552771] | 27%
Cc1ccc(C(=O)Nc2ccc(Nc3ccnc4cc(-c5nccs5)ccc34)cc2O)cc1.Cl [GW494702] | 12%
c1ccc(-c2n[nH]cc2Nc2ccnc3ccccc23)nc1 [GW694077] | 97.8%
C[C@@H]1CC[C@@H](C(=O)Nc2ccccc2)CN1c1cc(-c2ccc3c(N)n[nH]c3c2)nc(N)n1 [GSK2286062] | 35%
CN(C)S(=O)(=O)c1cc(-c2ccc3nccc(-c4cccc(S(N)(=O)=O)c4)c3c2)cnc1N [GSK1669921] | 0%
CCS(=O)(=O)c1ccc(OC)c(Nc2nccc(-c3c(-c4cccc(NC(=O)c5c(F)cccc5F)c4)nn4ncccc34)n2)c1 [GSK326180] | 18%
COc1cccc(C2=C(Nc3ccc(Cl)c(C(=O)O)c3)C(=O)NC2=O)c1 [SB-390769] | 12%
COc1cccc(NC(=O)NC2CCN(c3ccnc(Nc4cc(OC)c(OC)c(OC)c4)n3)C2)c1 (stereo not shown) [GSK1379763] | 9%
Cn1cc(-c2ccc3c(c2)CCN3C(=O)Cc2cccc(F)c2)c2c(N)ncnc21 [GSK2603358] | 64%
CC(=O)N1CCN(c2ccc(Nc3nccc(-c4sc(C(C)C)nc4-c4cccc(NS(=O)(=O)c5cccc(Cl)c5)c4)n3)cn2)CC1 [GSK1660437] | 18%
CN(C)Cc1ccc(-c2ccc3c(Nc4ccc(Oc5ccccn5)cc4)ccnc3c2)o1 [GW567148] | 11%
